Test [1] in a line: NCI Yeast Anticancer Drug Screen. Data for the rad50 strain (AID 155).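 Also: 0% = growth of vehicle-only cultures of the same strain.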 Conditions: S. cerevisiae rad50 strain growth inhibition, stronger effect = higher value. The method, boiled down: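 Yeast carrying a defined DNA repair defect were exposed to test compounds, and growth was compared with vehicle-treated controls to give percent inhibition.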
The nature of test [2]: NCI Yeast Anticancer Drug Screen. Data for the mec2-1 strain (AID 157). The conditions noted are these: S. cerevisiae mec2-1 strain, stronger effect = higher value. A digest of the protocol:
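mec2-1 yeast strain, carrying an alteration in DNA damage repair or cell cycle control, was exposed to compounds; growth inhibition was measured relative to vehicle-treated controls.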

Test [3] is described as follows: NCI Yeast Anticancer Drug Screen. Data for the sgs1 mgt1 strain (AID 161).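 Also: 0% = growth of cultures given vehicle only.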 Conditions: S. cerevisiae sgs1 mgt1 strain, stronger effect = higher value. A digest of the protocol:
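Yeast cells carrying a defined DNA-repair defect were exposed to test compounds. Growth inhibition was measured relative to vehicle-treated controls.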

Test [4] can be described thus: NCI Yeast Anticancer Drug Screen. Data for the cln2 rad14 strain (AID 165).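 Also: 0% = growth equal to vehicle treated cultures.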 Conditions: S. cerevisiae cln2 rad14 strain, stronger effect = higher value. A digest of the protocol: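 Yeast carrying cln2 and rad14 alterations (cell cycle control and DNA damage repair) were exposed to compounds. Growth inhibition was measured against vehicle-treated controls.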
Test [5] can be described thus: NCI Yeast Anticancer Drug Screen. Data for the bub3 strain (AID 167). The conditions noted are these: S. cerevisiae bub3 mutant strain, stronger effect = higher value. A digest of the protocol:
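Compounds were applied to a genetically altered yeast strain carrying a cell-cycle control defect. Growth inhibition was scored against vehicle-treated controls.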

Test [6] can be described thus: NCI Yeast Anticancer Drug Screen. Data for the mlh1 rad18 strain (AID 175). The conditions noted are these: S. cerevisiae mlh1 rad18 strain growth inhibition, stronger effect = higher value. A digest of the protocol:
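Growth inhibition of the yeast strain was measured after compound exposure and expressed relative to vehicle-treated controls. The strain carries defined defects in DNA damage repair.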

Where [7] appears, read: at 5.0 µM (retest, dose inferred, filed as 0.5).
The mark [8] stands for this setting: at 50.0 µM (retest, dose inferred, filed as 5.0).

The panel holds about 79,000 compounds, 15% with a hit somewhere; the sample as a whole holds those more often. Values without a mark were called inactive. The source made the active and inactive calls. Rule as the data show it: active = growth inhibition above about 70%; inactive = the rest.

Consider `COc1ccc(/C=C2\CCC(CN3CCOCC3)C2=O)cc1` (stereo unspecified), for which the growth inhibition was 65% in test [1] (setting [7]); 99% (active) in test [1] (setting [8]); 93.5% (active) in test [1] (at 50.0 µM); 92% (active) in test [2] (setting [7]); 100% (active) in test [2] (setting [8]); 93.8% (active) in test [2] (at 50.0 µM). The growth inhibition in test [3] (setting [7]) was 55%; in test [3] (setting [8]), 99% (active); in test [3] (at 50.0 µM), 93.2% (active); in test [4] (setting [7]), 46%; in test [4] (setting [8]) it was 99% (active); in test [4] (at 50.0 µM), 91.8% (active). The growth inhibition in test [5] (setting [7]) is 96% (active); in test [5] (setting [8]), 99% (active); in test [5] (at 50.0 µM), 92.7% (active); in test [6] (setting [7]) it was 89% (active); in test [6] (setting [8]) it was 97% (active); in test [6] (at 50.0 µM), 89.7% (active).

With `O=C1/C(=C/c2ccccc2)CNC/C1=C\c1ccccc1`, the growth inhibition in test [1] (setting [7]) was -11%; in test [1] (setting [8]), 98% (active); in test [1] (at 50.0 µM), 98.7% (active); in test [2] (setting [7]), 26%; in test [2] (setting [8]), 97% (active); in test [2] (at 50.0 µM) it was 99.3% (active). Further, the growth inhibition is -7% in test [3] (setting [7]); 96% (active) in test [3] (setting [8]); 95.2% (active) in test [3] (at 50.0 µM); 10% in test [4] (setting [7]); 98% (active) in test [4] (setting [8]); 92.5% (active) in test [4] (at 50.0 µM). In addition, the growth inhibition is 6% in test [5] (setting [7]); 98% (active) in test [5] (setting [8]); 94.2% (active) in test [5] (at 50.0 µM); -4% in test [6] (setting [7]); 98% (active) in test [6] (setting [8]); 99.2% (active) in test [6] (at 50.0 µM).

Turning to `O=C1CCCCC1Sc1ccc(Cl)cc1` (stereo unspecified), the growth inhibition was 1% in test [1] (setting [7]); 94% (active) in test [1] (setting [8]); 91.2% (active) in test [1] (at 50.0 µM); 2% in test [2] (setting [7]); 95% (active) in test [2] (setting [8]); 91.1% (active) in test [2] (at 50.0 µM). The growth inhibition in test [3] (setting [7]) was 2%; in test [3] (setting [8]), 87% (active); in test [3] (at 50.0 µM), 96.3% (active); in test [4] (setting [7]), -4%; in test [4] (setting [8]), 76% (active); in test [4] (at 50.0 µM), 76.1% (active). The growth inhibition is 3% in test [5] (setting [7]); 96% (active) in test [5] (setting [8]); 85.2% (active) in test [5] (at 50.0 µM); 2% in test [6] (setting [7]); 94% (active) in test [6] (setting [8]); 87.5% (active) in test [6] (at 50.0 µM).

As to `C=Cc1cc(O)cc2c1-c1ccc(O)c(C)c1CC2`, the growth inhibition is 10% in test [1] (setting [7]); 99% (active) in test [1] (setting [8]); 99.7% (active) in test [1] (at 50.0 µM); -22% in test [2] (setting [7]); 100% (active) in test [2] (setting [8]); 99.8% (active) in test [2] (at 50.0 µM). In addition, the growth inhibition in test [3] (setting [7]) was -1%; in test [3] (setting [8]), 99% (active); in test [3] (at 50.0 µM), 99.8% (active); in test [4] (setting [7]), -3%; in test [4] (setting [8]) it was 99% (active); in test [4] (at 50.0 µM), 99.6% (active). In addition, the growth inhibition in test [5] (setting [7]) was 10%; in test [5] (setting [8]), 99% (active); in test [5] (at 50.0 µM) it was 99.5% (active); in test [6] (setting [7]) it was -5%; in test [6] (setting [8]), 99% (active); in test [6] (at 50.0 µM) it was 99.7% (active).

For `O=C(Cc1c[nH]c2ccccc12)N/N=C/c1ccc(Cl)cc1[N+](=O)[O-]`, the growth inhibition was -5% in test [1] (setting [7]); 73% (active) in test [1] (setting [8]); 39.8% in test [1] (at 50.0 µM); 1% in test [2] (setting [7]); 88% (active) in test [2] (setting [8]); 20.4% in test [2] (at 50.0 µM). Also, the growth inhibition in test [3] (setting [7]) is -4%; in test [3] (setting [8]), 94% (active); in test [3] (at 50.0 µM), 36.6%; in test [4] (setting [7]), -5%; in test [4] (setting [8]), 89% (active); in test [4] (at 50.0 µM), 38.8%. For the same molecule, the growth inhibition was -3% in test [5] (setting [7]); 93% (active) in test [5] (setting [8]); 19.5% in test [5] (at 50.0 µM); 13% in test [6] (setting [7]); 90% (active) in test [6] (setting [8]); 66.7% in test [6] (at 50.0 µM).

Consider `CC(C)(C)OC(=O)C(N(Cc1ccccc1)Cc1ccccc1)N(Cc1ccccc1)Cc1ccccc1`, for which the growth inhibition in test [1] (setting [7]) is 0%; in test [1] (setting [8]), 14%; in test [1] (at 50.0 µM), 12.1%; in test [2] (setting [7]) it was 2%; in test [2] (setting [8]), 9%; in test [2] (at 50.0 µM), 20.6%. The growth inhibition in test [3] (setting [7]) was 2%; in test [3] (setting [8]) it was 17%; in test [3] (at 50.0 µM), 24.4%; in test [4] (setting [7]), 3%; in test [4] (setting [8]), 10%; in test [4] (at 50.0 µM), -2.05%. The growth inhibition was 0% in test [5] (setting [7]); 11% in test [5] (setting [8]); 4.75% in test [5] (at 50.0 µM); 3% in test [6] (setting [7]); 22% in test [6] (setting [8]); 30.3% in test [6] (at 50.0 µM).

For the molecule `O=C(C(Cl)Cl)N(O)c1ccccc1OCc1ccccc1`, the growth inhibition is 10% in test [1] (setting [7]); 52% in test [1] (setting [8]); 72.2% (active) in test [1] (at 50.0 µM); 9% in test [2] (setting [7]); 73% (active) in test [2] (setting [8]); 41.9% in test [2] (at 50.0 µM). Moreover, the growth inhibition in test [3] (setting [7]) is 8%; in test [3] (setting [8]) it was 94% (active); in test [3] (at 50.0 µM) it was 90% (active); in test [4] (setting [7]), 6%; in test [4] (setting [8]), 27%; in test [4] (at 50.0 µM), 34.4%. In addition, the growth inhibition in test [5] (setting [7]) was 2%; in test [5] (setting [8]) it was 67%; in test [5] (at 50.0 µM), 62.4%; in test [6] (setting [7]), 56%; in test [6] (setting [8]), 95% (active); in test [6] (at 50.0 µM) it was 89% (active).

Source of the values: PubChem BioAssay (NCI).
